# The source made the active and inactive calls. Unless noted, no rule for the calls is given here.
# Assays:
# [1] = compounds binding Alexa647 anti-His antibody – biochemical, small-molecule microarray, 635 nm fluorescence, artefact control for SMM control protein annotation, primary screen (AID 1128); conditions: higher = more signal;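 also: score merges feature fluorescence with signal-to-noise for each printed compound spot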
# [2] = tested on: Human papillomavirus type 1a E7 protein (residues 1-88); experiment: HPV1a E7 small-molecule binders, primary screen, biochemical, small-molecule microarray, residues 1-88, 635 nm (AID 1129); conditions: small-molecule microarray binding, fluorescence 635 nm; higher = more signal
# [3] = target: Focal adhesion kinase 1 (Homo sapiens) (UniProt Q05397); experiment: PTK2 protein binding on printed compound slides – biochemical, small-molecule microarray, 635/667 nm fluorescence, BSA, DTT, primary screen (AID 1130); conditions: 635 nm fluorescence, higher = more signal;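 also: composite of spot emission at 667 nm and signal to noise over triplicate slides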
# [4] = tested on: Fibrinogen (Alexa647-labelled); experiment: Alexa647-fibrinogen binding to printed small molecules – biochemical, small-molecule microarray, 635/667 nm fluorescence, artefact control for SMM control-protein annotation, profiling panel (AID 1131); conditions: fibrinogen-A647 binding fluorescence, higher = more signal;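 also: z-score merges 667 nm fluorescence with per-spot signal-to-noise over triplicate slides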
# [5] = target: Follistatin (Homo sapiens) (UniProt P19883); experiment: FST protein binding to printed compounds – biochemical, small-molecule microarray, 635/667 nm fluorescence, primary screen (AID 1132); conditions: 635 nm fluorescence, higher = more signal
# [6] = target: Fibroblast growth factor 2 (Homo sapiens) (UniProt P09038); experiment: basic fibroblast growth factor binding to printed compounds – biochemical, small-molecule microarray, 635/667 nm fluorescence, primary screen (AID 1133); conditions: FGF2, fluorescence 635/667, higher = more signal
# [7] = JC-1 mitochondrial potential readout, lung cancer cells – cell-based, A549, JC-1 fluorescence, basal, 24 h, 100 nL, profiling panel (AID 1138); conditions: higher = more signal;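 also: A549 lung adenocarcinoma cells under basal conditions with no added stimulus; test concentration not given here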
# Lefty1 = Lefty1 protein binding to printed compounds – biochemical, small-molecule microarray, 635/667 nm fluorescence, primary screen (AID 1139); conditions: fluorescence 635/667, higher = more signal
# [8] = tested on: wheat germ agglutinin (Triticum aestivum), Alexa647-labelled; experiment: Alexa647-WGA lectin binding to printed small molecules – biochemical, small-molecule microarray, 635/667 nm fluorescence, artefact control for SMM control-protein annotation, profiling panel (AID 1140); conditions: WGA-A647 binding, 635 nm fluorescence, higher = more signal;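 also: score merges 667 nm feature emission with signal to noise over triplicate slides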
# [9] = target: Luciferin 4-monooxygenase (Photinus pyralis) (UniProt P08659); experiment: inhibition of purified Photinus pyralis luciferase – biochemical, luminescence, purified enzyme, 2006 set, primary screen (AID 1141); conditions: purified firefly luciferase, SteadyGlo luminescence, 30 min; higher = more signal, called active from +8 up or from −8 down;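 also: cell-free assay with purified firefly luciferase at 100 ng per well in PBS; test concentration not given here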
# [10] = tested on: Wnt5a (protein binding on small-molecule microarray); experiment: small molecules binding Wnt5a protein – biophysical, small-molecule microarray, 635/667 nm fluorescence, primary screen (AID 1142); conditions: 635 nm fluorescence, higher = more signal;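 also: fluorescence read at 667 nm with signal to noise per printed feature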
# [11] = ATP-based viability of Huh7 replicon cells – cell-based, CellTiter-Glo luminescence, basal, 48 h, cytotoxicity control for HCV replication inhibitor project, primary screen (AID 1143); conditions: higher = more signal, called active from +8 up or from −8 down;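 also: Huh7 hepatoma cells carrying a hepatitis C replication reporter with no stimulus; test concentration not given here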
# [12] = Pseudomonas biofilm growth suppression – PAO1 strain, BacTiter-Glo luminescence, LB-PBS, primary screen (AID 1144); conditions: P. aeruginosa PAO1 biofilm, 12 h, higher = more signal
# [13] = basal CRE-LacZ reporter activity in PC12 – cell-based, unstimulated, primary screen (AID 1145); conditions: no forskolin, luminescence, 4.5 h, higher = more signal, called active from +8 up or from −8 down
# [14] = forskolin-driven CRE-LacZ activity in PC12 – cell-based, CRE-LacZ reporter, forskolin-stimulated, primary screen (AID 1146); conditions: luminescence, 4.5 h, higher = more signal, called active from +8 up or from −8 down;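 also: PC12 cells with 6xCRE LacZ reporter stimulated by forskolin 10 µM; beta-galactosidase reporter signal reflecting CREB driven transcription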
# [15] = target: Streptavidin (Streptomyces avidinii) (UniProt P22629); experiment: compounds binding control protein streptavidin – biophysical, small-molecule microarray, 635/667 nm fluorescence, artefact control for SMM compound annotation, primary screen (AID 1147); conditions: higher = more signal;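 also: signal reflects streptavidin binding to arrayed compounds as a control protein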
# [16] = probe aInhba binding on compound microarray – biochemical, small-molecule microarray, 635/667 nm fluorescence, primary screen (AID 1148); conditions: higher = more signal;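 also: score merges 667nm spot fluorescence with signal-to-noise for antibody binding to printed compounds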
# Torsin-1A (Homo sapiens) [17] = target: Torsin-1A (Homo sapiens) (UniProt O14656); experiment: TOR1A wild-type binding on microarray – cell lysate, small-molecule microarray, lysate, 635/667 nm, primary screen (AID 1149); conditions: COS7 hTOR1A-WT lysate, 635 nm fluorescence, higher = more signal
# Torsin-1A (Homo sapiens) [18] = target: Torsin-1A (Homo sapiens) (UniProt O14656); experiment: torsin A mutant lysate binding on microarrays – cell lysate, small-molecule microarray, COS7 lysate, 635/667 nm fluorescence, primary screen (AID 1150); conditions: COS7 hTOR1A mutant lysate, 635 nm fluorescence, higher = more signal;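 also: score pools 667 nm emission and signal to noise measuring lysate protein binding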
# [19] = tested on: Sonic hedgehog protein (Shh); experiment: Sonic hedgehog microarray binding compounds – biochemical, small-molecule microarray, 635/667 nm fluorescence, primary screen (AID 1151); conditions: 635 nm fluorescence, higher = more signal;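 also: Shh protein binding to compounds spotted on small-molecule microarray slides; score combines spot fluorescence intensity with signal-to-noise across triplicate slides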
# Sequence of Torsin-1A (Homo sapiens) (O14656 whole entry, looked up): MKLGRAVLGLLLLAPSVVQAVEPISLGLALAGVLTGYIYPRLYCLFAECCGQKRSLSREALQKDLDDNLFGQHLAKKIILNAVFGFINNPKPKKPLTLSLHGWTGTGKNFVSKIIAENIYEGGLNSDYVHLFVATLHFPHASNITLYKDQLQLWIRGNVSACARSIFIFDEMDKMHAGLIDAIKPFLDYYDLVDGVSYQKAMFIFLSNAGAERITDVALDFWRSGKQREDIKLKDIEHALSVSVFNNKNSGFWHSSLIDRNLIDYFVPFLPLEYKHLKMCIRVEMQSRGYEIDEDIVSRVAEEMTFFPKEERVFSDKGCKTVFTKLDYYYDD
# Sequence of Follistatin (Homo sapiens) (P19883 whole entry, looked up): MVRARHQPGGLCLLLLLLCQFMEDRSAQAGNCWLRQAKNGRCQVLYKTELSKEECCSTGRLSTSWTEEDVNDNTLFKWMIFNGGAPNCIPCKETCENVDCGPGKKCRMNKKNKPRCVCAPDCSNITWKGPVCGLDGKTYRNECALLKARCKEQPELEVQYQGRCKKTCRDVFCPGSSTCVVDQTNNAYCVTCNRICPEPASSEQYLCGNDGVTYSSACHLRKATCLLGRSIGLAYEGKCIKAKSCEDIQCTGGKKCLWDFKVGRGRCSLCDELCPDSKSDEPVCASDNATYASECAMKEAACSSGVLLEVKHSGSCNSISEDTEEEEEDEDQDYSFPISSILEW
# Sequence of Focal adhesion kinase 1 (Homo sapiens) (Q05397 whole entry, looked up): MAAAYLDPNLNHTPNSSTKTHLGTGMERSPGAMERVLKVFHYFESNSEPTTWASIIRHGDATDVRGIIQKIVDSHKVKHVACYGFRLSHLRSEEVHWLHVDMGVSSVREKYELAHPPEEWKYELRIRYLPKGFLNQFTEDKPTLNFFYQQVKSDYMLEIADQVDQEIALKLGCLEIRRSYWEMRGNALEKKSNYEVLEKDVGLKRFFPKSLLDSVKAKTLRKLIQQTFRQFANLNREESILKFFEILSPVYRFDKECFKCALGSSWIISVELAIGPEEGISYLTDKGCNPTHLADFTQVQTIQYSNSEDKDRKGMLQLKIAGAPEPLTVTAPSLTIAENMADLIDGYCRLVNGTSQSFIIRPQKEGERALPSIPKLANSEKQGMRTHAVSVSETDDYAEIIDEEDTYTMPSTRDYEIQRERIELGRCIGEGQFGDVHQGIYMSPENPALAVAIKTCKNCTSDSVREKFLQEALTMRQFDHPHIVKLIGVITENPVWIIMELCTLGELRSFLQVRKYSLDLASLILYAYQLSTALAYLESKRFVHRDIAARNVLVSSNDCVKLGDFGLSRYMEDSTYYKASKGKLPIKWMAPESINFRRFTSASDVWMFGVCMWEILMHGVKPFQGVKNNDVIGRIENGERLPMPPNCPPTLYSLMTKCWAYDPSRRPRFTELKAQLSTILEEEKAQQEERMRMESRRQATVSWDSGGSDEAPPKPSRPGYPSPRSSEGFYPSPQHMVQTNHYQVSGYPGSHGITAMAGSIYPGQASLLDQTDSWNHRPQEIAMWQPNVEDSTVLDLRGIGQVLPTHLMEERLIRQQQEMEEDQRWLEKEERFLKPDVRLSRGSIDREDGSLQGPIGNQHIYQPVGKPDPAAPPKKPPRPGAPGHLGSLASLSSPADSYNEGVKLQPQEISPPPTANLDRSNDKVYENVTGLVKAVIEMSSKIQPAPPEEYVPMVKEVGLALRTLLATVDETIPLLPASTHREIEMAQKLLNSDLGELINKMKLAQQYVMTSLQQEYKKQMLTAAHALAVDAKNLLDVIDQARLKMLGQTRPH
# Sequence of Streptavidin (Streptomyces avidinii) (P22629 whole entry, looked up): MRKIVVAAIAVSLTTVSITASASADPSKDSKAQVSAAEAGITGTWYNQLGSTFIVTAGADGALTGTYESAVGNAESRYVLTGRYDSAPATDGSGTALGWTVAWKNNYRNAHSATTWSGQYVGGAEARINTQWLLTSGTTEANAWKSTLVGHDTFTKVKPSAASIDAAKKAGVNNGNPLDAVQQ
# Sequence of Luciferin 4-monooxygenase (Photinus pyralis) (P08659 whole entry, looked up): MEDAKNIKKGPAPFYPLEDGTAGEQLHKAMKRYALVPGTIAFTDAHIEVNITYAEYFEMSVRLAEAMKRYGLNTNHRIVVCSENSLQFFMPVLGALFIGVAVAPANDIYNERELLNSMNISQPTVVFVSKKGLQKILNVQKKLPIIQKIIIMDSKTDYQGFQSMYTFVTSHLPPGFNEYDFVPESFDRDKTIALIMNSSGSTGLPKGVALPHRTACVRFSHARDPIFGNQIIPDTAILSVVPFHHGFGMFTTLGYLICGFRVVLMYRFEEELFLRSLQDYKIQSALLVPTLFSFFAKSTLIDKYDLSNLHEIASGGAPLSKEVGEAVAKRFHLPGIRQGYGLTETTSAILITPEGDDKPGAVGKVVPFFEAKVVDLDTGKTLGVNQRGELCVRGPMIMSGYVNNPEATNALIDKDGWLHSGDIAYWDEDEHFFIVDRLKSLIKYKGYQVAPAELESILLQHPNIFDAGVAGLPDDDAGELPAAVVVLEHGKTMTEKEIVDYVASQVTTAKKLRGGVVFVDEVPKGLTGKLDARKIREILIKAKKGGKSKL
# Sequence of Fibroblast growth factor 2 (Homo sapiens) (P09038 whole entry, looked up): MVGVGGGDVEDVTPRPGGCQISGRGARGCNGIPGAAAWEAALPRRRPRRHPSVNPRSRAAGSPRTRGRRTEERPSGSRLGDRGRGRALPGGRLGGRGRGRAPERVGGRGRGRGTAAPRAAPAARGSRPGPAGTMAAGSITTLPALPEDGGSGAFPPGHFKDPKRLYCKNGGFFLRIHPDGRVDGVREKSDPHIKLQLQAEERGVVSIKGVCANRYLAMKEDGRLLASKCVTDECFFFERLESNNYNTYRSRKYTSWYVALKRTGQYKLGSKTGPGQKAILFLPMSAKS
SMILES,composite z-score [1],composite z-score [2],composite z-score [3],composite z-score [4],composite z-score [5],composite z-score [6],z-score [7],composite z-score (Lefty1),composite z-score [8],z-score [9],composite z-score [10],z-score [11],z-score [12],z-score [13],z-score [14],composite z-score [15],composite z-score [16],composite z-score (Torsin-1A (Homo sapiens) [17]),composite z-score (Torsin-1A (Homo sapiens) [18]),composite z-score [19]
COCCOC(=O)N1C(=O)[C@@]2(c3cc(C#CC4=CCCCC4)ccc31)[C@H](C(=O)N1CCCCCCC1)[C@H]1C(=O)O[C@H](c3ccccc3)[C@H](c3ccccc3)N1[C@@H]2c1ccc(O)cc1,-0.014,1.13,0.701,-0.0414,1.12,0.446,0.5,0.486,0.436,-5.8 (inactive),0.278,-4.39 (inactive),-1.7 (inactive),-0.815 (inactive),0.234 (inactive),0.0947,0.329,0.681,0.595,1.3
COC(=O)C(CC#Cc1ccc2c(c1)[C@]1(C(=O)N2)[C@H](c2ccccc2OCCO)N2[C@H](c3ccccc3)[C@H](c3ccccc3)OC(=O)[C@H]2[C@@H]1C(=O)NC[C@H](O)c1ccccc1)C(=O)OC,1.42,1.23,3.08,0.427,0.597,1.06,-0.789,0.697,1.14,-0.832 (inactive),0.572,-3.75 (inactive),-1.26 (inactive),-0.168 (inactive),0.717 (inactive),0.0979,-0.199,0.951,0.68,1.22
CCCNC(=O)[C@@H]1c2ccccc2C(=O)N(C(C)C)[C@H]1c1ccc(CO)cc1,3,-0.645,-0.19,-0.29,-0.577,-0.517,1.39,-0.371,-0.03,0.407 (inactive),-0.122,-0.0095 (inactive),-0.521 (inactive),-0.412 (inactive),0.211 (inactive),-0.0547,0.0658,-0.215,0.0984,-0.121
N#Cc1ccc(C(O)C2C=CC3C(=O)N(c4ccccc4)C(=O)C3N2Nc2ccccc2)cc1 (stereo not given),0.269,0.455,0.575,0.528,0.351,-0.265,-0.171,-0.454,0.502,-1.26 (inactive),0.429,-3.06 (inactive),-0.955 (inactive),-0.133 (inactive),0.0648 (inactive),0.592,0.144,-0.0489,0.227,-0.669
COc1ccc([Si](C)(C)[C@@H]2[C@@H](CC(=O)N(CCO)Cc3ccccc3)O[C@]3(C(=O)N(Cc4cccc(N5C(=O)c6cccc7cccc5c67)c4)c4ccccc43)[C@H]2C)cc1,0.63,-0.46,0.994,0.725,1.1,1.72,-0.538,0.972,0.369,0.187 (inactive),-0.164,-5.84 (inactive),-1.02 (inactive),-0.999 (inactive),-0.823 (inactive),-0.24,-0.0762,-0.0207,0.502,0.982
COCCCNC(=O)[C@]1(CCS(=O)(=O)c2ccccc2)N=C(c2ccc(OCCCO)cc2)O[C@@H]1c1ccccc1N=[N+]=[N-],2.09,1.22,-0.0436,0.996,0.794,-0.138,0.789,-0.279,1.13,-10.1 (active),1.02,-2.78 (inactive),2.09 (inactive),0.297 (inactive),-1.27 (inactive),1.31,-0.0907,0.602,0.441,-0.498
C=CCOC(=O)[C@H]1[C@@H]2C(=O)O[C@@H](c3ccccc3)[C@@H](c3ccccc3)N2[C@@H](c2ccc(OCCOC(=O)[C@H]3C[C@H]4C(=O)N[C@@H](CCCCNC(C)=O)C(=O)N4[C@H]3c3ccc(O)cc3)cc2)[C@]12C(=O)Nc1ccccc12,2.7,1.12,0.765,0.732,1.4,1.63,-1.16,1.1,0.538,-2.37 (inactive),0.228,-1.59 (inactive),-1.57 (inactive),0.147 (inactive),-0.542 (inactive),-0.292,-0.146,0.757,0.835,1.75
O=C1O[C@H](c2ccccc2)[C@H](c2ccccc2)N2[C@H]1[C@@H](C(=O)O)[C@]1(C(=O)Nc3ccc(C#CC4=CCCCC4)cc31)[C@H]2c1ccc(O)cc1,0.687,0.394,0.0304,0.987,1.35,0.392,-2.35,0.841,0.362,-2.89 (inactive),0.423,-0.53 (inactive),0.608 (inactive),1.72 (inactive),0.945 (inactive),-0.0343,-0.157,-0.107,0.298,1.22
COCCOC(=O)N1C(=O)[C@@]2(c3cc(C#CCNC(N)=O)ccc31)[C@H](C(=O)N1CCc3cc(OC)c(OC)cc3C1)[C@H]1C(=O)O[C@H](c3ccccc3)[C@H](c3ccccc3)N1[C@@H]2c1ccccc1OCCO,1.16,0.778,0.378,0.757,1.2,1.48,-1.12,0.716,0.524,-0.709 (inactive),0.358,-2.32 (inactive),-0.772 (inactive),0.0776 (inactive),-0.979 (inactive),0.639,0.0301,0.969,0.498,1.81
COCCCNC(=O)[C@@]1(Cc2ccccc2N=[N+]=[N-])N=C(c2ccc(OCCCO)cc2)O[C@H]1c1ccccc1,2.18,1.21,0.854,0.776,1.46,1.03,0.624,0.256,0.759,-0.97 (inactive),1.51,-4.36 (inactive),-1.31 (inactive),0.558 (inactive),-0.472 (inactive),-0.459,0.0589,3.67,3.61,0.55
